DAX1 inh-1 – DAX1 (NR0B1) inhibitors on StAR promoter, primary screen, cell-based, luminescence, SF-1 (NR5A1), full-length DAX-1; HEK293T StAR-luciferase reporter, SF-1/DAX-1 repression relief; inhibition, % at 6.8 µM; hit rate 1.1% among 370,000;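 active = inhibition above the mean over all tested compounds plus 3 SD, cut at about 3.6% in these data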;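 note: higher inhibition means more luminescence from relief of DAX-1 repression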
DAX1 inh-2 – DAX1 (NR0B1) inhibitors, primary screen, cell-based, HEK293, Gal4-DAX1, luciferase luminescence | AID 504766, 2011 | HEK293 Gal4-DAX1 luciferase reporter | Nuclear receptor subfamily 0 group B member 1 (Homo sapiens), P51843 | inhibition, % at 6.75 µM | hit rate 0.99% among 340,000;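 active = inhibition above the mean over all tested compounds plus 3 SD, cut at about 4.2% in these data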;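 note: inhibition shows as a rise in luminescence from relieved DAX1 repression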
Target sequence (P51843 207-470 limits assumed): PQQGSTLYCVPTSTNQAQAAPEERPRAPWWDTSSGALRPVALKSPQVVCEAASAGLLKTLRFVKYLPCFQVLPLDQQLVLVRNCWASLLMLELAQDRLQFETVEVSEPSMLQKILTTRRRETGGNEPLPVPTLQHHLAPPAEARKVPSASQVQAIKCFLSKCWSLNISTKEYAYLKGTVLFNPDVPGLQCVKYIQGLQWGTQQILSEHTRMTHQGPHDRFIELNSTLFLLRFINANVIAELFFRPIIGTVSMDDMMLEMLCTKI
ssDAF-12 act – S. stercoralis DAF-12 nuclear receptor activators, primary screen, cell-based, luminescence, HEK293, GRIP1 co-expression, lit1-tk-luc | Nuclear hormone receptor DAF-12 (Strongyloides stercoralis) | HEK293 ssDAF-12/GRIP1 lit1-tk-luc reporter; % of 3 µM dafachronic acid response | activation, % at 6.8 µM | hit rate 1% among 370,000;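 active = activation above the mean over all tested compounds plus 3 SD, cut at about 0.9% in these data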
hgDAF12 agonist – H. glycines DAF-12 receptor agonists, primary screen, cell-based, luminescence, HEK293, GAL4 fusion, UAS-luciferase; HEK293 GAL4-hgDAF12 UAS-luciferase reporter, agonist luminescence; normalized to butyrate control; activation, % at 6.8 µM; hit rate 1.8% among 370,000; AID 687014, 2013;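 active = activation above a cutoff set at the mean of all screened compounds plus 3 SD, cut at about 10% in these data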
hcDAF12 agonist – H. contortus DAF-12 nuclear receptor activators, primary screen, cell-based, luminescence, HEK293, lit1-tk-luc reporter; HEK293 hcDAF-12 lit1-tk-luc reporter; 0% DMSO, 100% Δ7-dafachronic acid; hit rate 1.4% among 370,000; activation, % at 6.8 µM;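 active = activation above the mean of all tested compounds plus 3 SD, cut at about 5.5% in these data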
Numbers stand for hits. Hits are enriched below; roughly 4.1% of the tested compounds scored in any of these assays.

Results for CCc1cc(C(=O)NNC(=S)Nc2cccc(C)c2)cs1 ?
DAX1 inh-1: inactive; DAX1 inh-2: inactive; ssDAF-12 act: inactive; hgDAF12 agonist: inactive; hcDAF12 agonist: inactive

How did O=c1oc2ccccc2c(N2CCCC2)c1[N+](=O)[O-] do in these assays?
DAX1 inh-1: inactive; DAX1 inh-2: 4.7; ssDAF-12 act: inactive; hgDAF12 agonist: inactive; hcDAF12 agonist: inactive

What do the screens show for `O=C(Nc1ccc2nn(-c3ccccc3)nc2c1)c1cccnc1`?
DAX1 inh-1: inactive; DAX1 inh-2: inactive; ssDAF-12 act: inactive; hgDAF12 agonist: inactive; hcDAF12 agonist: inactive

Results for Cc1ccc(S(=O)(=O)N2CC3=C(c4ccccc4)CC4(C)C(=O)C(C)(C)CC4=C3C2)cc1 (stereo unspecified) ?
DAX1 inh-1: inactive; ssDAF-12 act: inactive; hgDAF12 agonist: inactive; hcDAF12 agonist: inactive

Results for O=C(CN1C(=O)S/C(=C\C=C\c2ccccc2)C1=O)Nc1ccccc1C(=O)O ?
DAX1 inh-1: inactive; DAX1 inh-2: inactive; ssDAF-12 act: inactive; hgDAF12 agonist: inactive; hcDAF12 agonist: inactive

Results for Cc1ccsc1/C=N/n1c(-c2ccccn2)n[nH]c1=S ?
DAX1 inh-1: inactive; DAX1 inh-2: inactive; ssDAF-12 act: inactive; hgDAF12 agonist: inactive; hcDAF12 agonist: 5.7

How did COc1ccc(C(=O)Nn2c(SCc3cccc([N+](=O)[O-])c3)nc3ccccc3c2=O)cc1 do in these assays?
DAX1 inh-1: inactive; DAX1 inh-2: inactive; ssDAF-12 act: inactive; hgDAF12 agonist: inactive; hcDAF12 agonist: inactive

What do the screens show for `CC(=O)Nc1ccc(-c2csc(Nc3cc(C)ccn3)n2)cc1`?
DAX1 inh-1: inactive; DAX1 inh-2: inactive; ssDAF-12 act: inactive; hgDAF12 agonist: inactive; hcDAF12 agonist: inactive

What do the screens show for `COCCN(Cc1nc2ccccc2c(=O)[nH]1)C(=O)COc1cccc(C(C)=O)c1`?
DAX1 inh-1: inactive; DAX1 inh-2: inactive; ssDAF-12 act: inactive; hgDAF12 agonist: inactive; hcDAF12 agonist: inactive

What do the screens show for `C=CCN1[C@H](C#N)[C@@H](c2ccc(C#Cc3cccnc3)cc2)[C@H]1CO`?
DAX1 inh-1: inactive; ssDAF-12 act: inactive; hgDAF12 agonist: inactive; hcDAF12 agonist: inactive

How did Cc1ccc([N+](=O)[O-])c2c1C(N1CC(C)OC(C)C1)C(C)(C)O2 (stereo unspecified) do in these assays?
DAX1 inh-1: inactive; DAX1 inh-2: inactive; ssDAF-12 act: 14.8; hgDAF12 agonist: inactive; hcDAF12 agonist: inactive

Results for CN(C)CCSc1nnc(-c2ccccc2)o1 ?
DAX1 inh-1: inactive; DAX1 inh-2: inactive; ssDAF-12 act: inactive; hgDAF12 agonist: inactive; hcDAF12 agonist: inactive

What do the screens show for `COc1cccc(C(=O)Nc2nnc(C3CCCO3)s2)c1` (stereo unspecified)?
DAX1 inh-1: inactive; DAX1 inh-2: inactive; ssDAF-12 act: 1.0; hgDAF12 agonist: inactive; hcDAF12 agonist: inactive

How did O=[N+]([O-])c1cccc(-c2ccc(C(=S)N3CCN(c4ccccc4)CC3)o2)c1 do in these assays?
DAX1 inh-1: inactive; ssDAF-12 act: inactive; hgDAF12 agonist: inactive; hcDAF12 agonist: inactive

Results for O=C(COc1ccccc1)NCC(c1ccco1)N1CCN(c2ccccc2)CC1 (stereo unspecified) ?
DAX1 inh-1: inactive; DAX1 inh-2: inactive; ssDAF-12 act: inactive; hgDAF12 agonist: 11.9; hcDAF12 agonist: inactive

What do the screens show for `[O-][N+](=C(c1ccccc1)c1ccccc1)c1ccccc1`?
DAX1 inh-1: inactive; DAX1 inh-2: inactive; ssDAF-12 act: 0.9; hgDAF12 agonist: inactive; hcDAF12 agonist: inactive

What do the screens show for `CCOC(=O)CSC1=C(C#N)C(c2ccccc2OCC)C(C#N)C(=O)N1` (stereo unspecified)?
DAX1 inh-1: inactive; DAX1 inh-2: 4.2; ssDAF-12 act: inactive; hgDAF12 agonist: inactive; hcDAF12 agonist: inactive

What do the screens show for `NC(=O)c1c(N)[nH]c(C(=O)c2ccccc2)c1-c1ccc(Br)cc1`?
DAX1 inh-1: inactive; ssDAF-12 act: inactive; hgDAF12 agonist: inactive; hcDAF12 agonist: inactive

Results for O=C(CCc1nc2ccccc2c(=O)[nH]1)NCc1ccccn1 ?
DAX1 inh-1: inactive; DAX1 inh-2: inactive; ssDAF-12 act: inactive; hgDAF12 agonist: inactive; hcDAF12 agonist: inactive

How did O=C(NC1CCCCC1)c1ccccc1NC(=O)C1CC1 do in these assays?
DAX1 inh-1: inactive; DAX1 inh-2: inactive; ssDAF-12 act: inactive; hgDAF12 agonist: inactive; hcDAF12 agonist: inactive

What do the screens show for `CC(C)(C)NC(=O)CSc1nnc(-c2ccccn2)n1Cc1ccccc1`?
DAX1 inh-1: inactive; DAX1 inh-2: inactive; ssDAF-12 act: inactive; hgDAF12 agonist: inactive; hcDAF12 agonist: inactive

Results for CC(=O)c1ccc(N2CCN(S(=O)(=O)c3cc4[nH]c(=O)c(=O)[nH]c4cc3C)CC2)cc1 ?
DAX1 inh-1: inactive; DAX1 inh-2: inactive; ssDAF-12 act: inactive; hgDAF12 agonist: 11; hcDAF12 agonist: inactive

Results for O=c1ccn(-c2ccccc2)[nH]1 ?
DAX1 inh-1: inactive; DAX1 inh-2: 4.4; ssDAF-12 act: inactive; hgDAF12 agonist: inactive; hcDAF12 agonist: inactive

What do the screens show for `COC(=O)Nc1nnc(-c2ccc(OC)cc2)s1`?
DAX1 inh-1: inactive; DAX1 inh-2: inactive; ssDAF-12 act: inactive; hgDAF12 agonist: 13; hcDAF12 agonist: inactive

Results for NNC(=O)c1nc2ccccc2s1 ?
DAX1 inh-1: inactive; DAX1 inh-2: inactive; ssDAF-12 act: inactive; hgDAF12 agonist: inactive; hcDAF12 agonist: inactive

What do the screens show for `COc1ccc(OC)c(NC(=O)c2ccccc2N(Cc2ccccc2)C(=O)C(C)Cl)c1` (stereo unspecified)?
DAX1 inh-1: inactive; ssDAF-12 act: inactive; hgDAF12 agonist: inactive; hcDAF12 agonist: inactive

How did Cc1cc(NC(=O)CSc2nc3c(sc4ccccc43)c(=O)n2CCc2ccccc2)n[nH]1 do in these assays?
DAX1 inh-1: inactive; DAX1 inh-2: inactive; ssDAF-12 act: inactive; hgDAF12 agonist: inactive; hcDAF12 agonist: inactive

What do the screens show for `CCCN1CCS(=O)(=O)N(Cc2cn(Cc3ccc(Cl)cc3)nn2)C(C(=O)OC)C1` (stereo unspecified)?
DAX1 inh-1: inactive; ssDAF-12 act: inactive; hgDAF12 agonist: inactive; hcDAF12 agonist: inactive

What do the screens show for `c1ccc(-c2ccc(-c3nc(-c4cccnc4)no3)cc2)cc1`?
DAX1 inh-1: 3.8; DAX1 inh-2: inactive; ssDAF-12 act: inactive; hgDAF12 agonist: inactive; hcDAF12 agonist: inactive

Results for CCN(CC)S(=O)(=O)c1ccc(NC(=O)c2cccs2)cc1 ?
DAX1 inh-1: inactive; DAX1 inh-2: inactive; ssDAF-12 act: inactive; hgDAF12 agonist: inactive; hcDAF12 agonist: inactive

Results for CC1CC1C(=O)Nc1nc2ccc(S(C)(=O)=O)cc2s1 (stereo unspecified) ?
DAX1 inh-1: inactive; DAX1 inh-2: inactive; ssDAF-12 act: inactive; hgDAF12 agonist: inactive; hcDAF12 agonist: inactive

Screens deposited in PubChem BioAssay by The Scripps Research Institute Molecular Screening Center.
